Data taken from PubChem BioAssay (NCATS).
Inconclusive results are not listed. Activity calls are given as the source filed them. The call rests on the fitted dose curve; in most records, active means well fitted cell-killing curve with a large enough effect; inconclusive means small, poorly fitted or top-dose-only effect, or effect the other way; inactive means no such curve, though single readings can be large or run the other way.

test: Quantitative High-Throughput drug screen in 47 multiple myeloma cell lines against the NCATS MIPE library collection: KMM1_JCRB cell viability assay (AID 1918960); conditions: KMM1 myeloma viability, CellTiter-Glo ATP luminescence, 48 h; series mostly up to 45.8 µM; further: nearly all actives have a fitted effect of over 30% in size
Procedure, shortened: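 500 cells/well; MIPE 4.0 library pinned in; 48 h, 37 °C, 5% CO2; CellTiter-Glo ATP luminescence. Controls: DMSO = 100% viability, medium only = 0%.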
Potency means the concentration at half of the fitted maximal effect.

**Q.** With `O=C(C=Cc1ccc(O)cc1)c1ccc(O)cc1O` as the molecule, how does the Potency read?
**A.** 16.6 µM (active)

**Q.** For `CCc1cc(-c2n[nH]c(C)c2-c2ccc3c(c2)OCCO3)c(O)cc1O`, which Potency is on record?
**A.** 3.72 µM (active)

**Q.** With `CCCCCCCCCCCCCC(=O)N[C@H](CO)[C@H](O)c1ccc([N+](=O)[O-])cc1` as the molecule, how does the Potency read?
**A.** 20.9 µM (active)

**Q.** Which Potency does the source give for `COc1ccc(CCN(C)CCCOc2ccc(S(=O)(=O)c3[nH]c4ccccc4c3C(C)C)cc2)cc1OC` here?
**A.** inactive

**Q.** Which Potency does the source give for `Clc1ccc(COC(Cn2ccnc2)c2ccc(Cl)cc2Cl)c(Cl)c1` (centres undefined) here?
**A.** 18.7 µM (active)

**Q.** With `CCOc1ccccc1N=Nc1c(C)[nH]n(-c2nc(-c3ccccc3)cs2)c1=O` as the molecule, how does the Potency read?
**A.** inactive

**Q.** For `CC1(C)[C@H]2CC[C@]3(C)[C@@H](C(=O)C=C4[C@@H]5C[C@@](C)(C(=O)O)CC[C@]5(C)CC[C@]43C)[C@@]2(C)CC[C@@H]1O`, which Potency is on record?
**A.** inactive

**Q.** Which Potency does the source give for `COc1cc(Cl)cn2c(-c3cccc(NC4CNC4)n3)cnc12` here?
**A.** 16.6 µM (active)

**Q.** For `CC(=O)OCC(=O)[C@@]1(O)CC[C@H]2[C@@H]3CCC4=CC(=O)C=C[C@]4(C)[C@@H]3[C@@H](O)C[C@@]21C`, which Potency is on record?
**A.** inactive

**Q.** Which Potency does the source give for `COc1cc2nc(-c3cc(F)ccc3O)nc(N[C@@H]3CNC[C@@H]3C(C)(C)O)c2cc1OC` here?
**A.** 4.18 µM (active)

**Q.** For `Cc1nn(Cc2ccccc2Cl)c(C)c1CN(C)CC(O)COc1ccc(Cl)cc1` (centres undefined), which Potency is on record?
**A.** 5.9 µM (active)

**Q.** Which Potency does the source give for `Nc1ncnc2c1ncn2[C@@H]1O[C@H](CO)[C@@H](O)[C@@H]1O` here?
**A.** 1.32 µM (active)

**Q.** With `C=C[C@@H]1CN2CCC1C[C@@H]2C(O)c1ccnc2ccc(OC)cc12` (some centres undefined) as the molecule, how does the Potency read?
**A.** inactive

**Q.** For `CO[C@H]1/C=C\O[C@@]2(C)Oc3c(C)c(O)c4c(O)c(c5c(nc6cc(C)ccn65)c4c3C2=O)NC(=O)C(C)=CC=C[C@H](C)[C@H](O)[C@@H](C)[C@@H](O)[C@@H](C)[C@H](OC(C)=O)[C@H]1C`, which Potency is on record?
**A.** 18.7 µM (active)
